Laboratory results: the supplement of paper PMC12067926
Values without a mark were called inactive.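 The calls were made as follows: active = growth AUC significantly below the DMSO wells by Dunnett test; inactive = the rest.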

The compounds below were run on Bacillus 1 (Bacillus foraminis) (assay: relative growth (AUC of 72 h growth curve relative to DMSO control, dAUC) (ratio); higher = more growth (less inhibition), active = hit call of the paper). Conditions: 20 µM.
Description: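 Environmental bacterial isolates (Iceland stream sediment and Silwood Park soil) and whole stream-sediment communities were grown in LB from a 1:100 dilution with each pesticide at 20 µM (1% DMSO). A600 was read hourly for 72 h and the area under a spline-fitted growth curve (AUC) was computed. dAUC is the mean AUC of 3 biological replicates divided by the mean AUC of the DMSO controls. Significance was tested by Dunnett's test against the DMSO control.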

Row | SMILES | relative growth
1 | N#CC(CCc1ccc(Cl)cc1)(Cn1cncn1)c1ccccc1 (stereo not given) | 0.836
2 | CCCCN(CCCC)SN(C)C(=O)Oc1cccc2c1OC(C)(C)C2 | 1.03
3 | Cc1c(COC(=O)[C@@H]2[C@H](/C=C(\Cl)C(F)(F)F)C2(C)C)cccc1-c1ccccc1 (racemic) | 0.976
4 | CCC(C)(C)C(=O)OC1=C(c2ccc(Cl)cc2Cl)C(=O)OC12CCCCC2 | 0.975
5 | COP(N)(=O)SC (stereo not given) | 0.871
6 | Nc1c(Cl)c(F)nc(OCC(=O)O)c1Cl | 1.02
7 | CC(C)N1C(=O)c2ccccc2NS1(=O)=O | 1.01
8 | COc1cccc(C(=O)NN(C(=O)c2cc(C)cc(C)c2)C(C)(C)C)c1C | 0.966
9 | CCOc1cc(Oc2ccc(C(F)(F)F)cc2Cl)ccc1[N+](=O)[O-] | 0.956
10 | CCNc1nc(Cl)nc(NC(C)C)n1 | 0.997
11 | CC1(C)C(C=C(Cl)Cl)C1C(=O)OCc1cccc(Oc2ccccc2)c1 (stereo not given) | 1.06
12 | COC(=O)Nc1nc2ccccc2[nH]1 | 1.1
13 | CCC(=O)Nc1ccc(Cl)c(Cl)c1 | 0.957
14 | CNC(=O)Oc1cccc(/N=C/N(C)C)c1 | 0.983
15 | CC[C@H](C)[C@H]1O[C@]2(C=C[C@@H]1C)C[C@@H]1C[C@@H](C/C=C(\C)[C@@H](O[C@H]3C[C@H](OC)[C@@H](O[C@H]4C[C@H](OC)[C@@H](O)[C@H](C)O4)[C@H](C)O3)[C@@H](C)/C=C/C=C3\CO[C@@H]4[C@H](O)C(C)=C[C@@H](C(=O)O1)[C@]34O)O2.CO[C@H]1C[C@H](O[C@H]2[C@H](C)O[C@@H](O[C@@H]3/C(C)=C/C[C@@H]4C[C@@H](C[C@]5(C=C[C@H](C)[C@@H](C(C)C)O5)O4)OC(=O)[C@@H]4C=C(C)[C@@H](O)[C@H]5OC/C(=C\C=C\[C@@H]3C)[C@]54O)C[C@@H]2OC)O[C@@H](C)[C@@H]1O | 0.944
16 | Cc1cccc2sc3nncn3c12 | 1.03
17 | CCSC(C)CC1CC(=O)C(/C(CC)=N/OC/C=C/Cl)=C(O)C1 (mixture of isomers) | 1.06
18 | O=C(Nc1ccccc1-c1ccc(Cl)cc1)c1cccnc1Cl | 1.01
19 | Cc1nnc(-c2ccccc2)c(=O)n1N | 0.881
20 | CC1(C)[C@H](/C=C(\Cl)C(F)(F)F)[C@@H]1C(=O)OC(C#N)c1cccc(Oc2ccccc2)c1 (stereo not given in full) | 1.05

Row | SMILES | relative growth
21 | Cc1nc(N(C)C)nc(OC(=O)N(C)C)c1C | 0.959
22 | C/C(=N\C#N)N(C)Cc1ccc(Cl)nc1 | 0.921
23 | CC1(C(=O)Nc2ccc(O)c(Cl)c2Cl)CCCCC1 | 1.01
24 | CC(C)OC(=O)C(C(=O)OC(C)C)=C1SCCS1 | 1.05
25 | CC1COC(Cn2cncn2)(c2ccc(Oc3ccc(Cl)cc3)cc2Cl)O1 (stereo not given) | 1.11
26 | CC1(C)CON(Cc2ccccc2Cl)C1=O | 1.03
27 | Oc1ccc(Cl)cc1Cc1cc(Cl)ccc1O | 0.81
28 | O=C(O)CNCP(=O)(O)O | 1.04
29 | CCCC1COC(Cn2cncn2)(c2ccc(Cl)cc2Cl)O1 (stereo not given) | 0.942
30 | COC(=O)NC(=S)Nc1ccccc1NC(=S)NC(=O)OC | 0.942
31 | COCC(=O)N(c1c(C)cccc1C)C(C)C(=O)OC (stereo not given) | 1.11
32 | COP(=S)(OC)Oc1ccc(SC)c(C)c1 | 0.995
33 | CN(C)C(CSS(=O)(=O)O)CSS(=O)(=O)O | 1.07
34 | Nc1c([N+](=O)[O-])ccc(Oc2ccccc2)c1Cl | 1.02
35 | N#Cc1sc2c(=O)c3ccccc3c(=O)c=2sc1C#N | 0.97
36 | CN/C(=N/CC1CCOC1)N[N+](=O)[O-] (stereo not given) | 1.11
37 | C#CCN1C(=O)COc2cc(F)c(N3C(=O)C4=C(CCCC4)C3=O)cc21 | 1.14
38 | CC(COc1ccc(Oc2ccccc2)cc1)Oc1ccccn1 (stereo not given) | 1.07
39 | COCC(C)N(C(=O)CCl)c1c(C)csc1C (stereo not given) | 0.948
40 | CC1(C)C(C(=O)OC(C#N)c2cccc(Oc3ccccc3)c2)C1(C)C (stereo not given) | 0.917
